From PubChem BioAssay AID493240 (Broad Institute, 2011)
The whole screen tested about 1,300 compounds, of which about 270 (21%) were called active. How the calls were made is not given here. Not all results are given here. Results with a measured potency or affinity are listed apart.

assay: SK-MEL-5 parental cell viability loss, dose response, orthogonal assay for MITF inhibitor project, CellTiter-Glo, cherry-picked, set 3 (AID 493240); conditions: SK-MEL-5 viability, ATP luminescence (CellTiter-Glo), 24 h; series mostly up to 35 µM

Structure (SMILES)	outcome
O=[N+]([O-])c1cc(S(=O)(=O)N2CCCCCC2)ccc1F	inactive
O=C(N/N=C/c1cc(Cl)ccc1O)c1ccncc1	inactive
O=C(COC(=O)c1ccc[nH]c1=O)Nc1ccc(N2CCCCC2)cc1	inactive
CN=c1scc(-c2ccccc2F)n1/N=C/c1ccc[nH]1	inactive
Cc1ccc(COc2ccc(C)nc2[N+](=O)[O-])cc1	inactive
O=C(Cn1ncc(Cl)c(Cl)c1=O)Nc1ccc2c(c1)OCO2	inactive
O=[N+]([O-])c1cccc(/C=N/Nc2ncc(Br)cn2)c1	inactive
O=C(c1ccc(S(=O)(=O)Cc2ccccc2Cl)c([N+](=O)[O-])c1)N1CCN(c2ccccn2)CC1	inactive
CC(C)C(=O)NC(c1ccco1)c1ccc2cccnc2c1O (centres undefined)	inactive
COc1cc(SC)ccc1C(=O)Nc1ccc(Br)cn1	inactive
COc1cc(SC)ccc1C(=O)Nc1ncc(C)s1	inactive
COc1cc2c(cc1O)C(SC)=NC(C)(C)C2	inactive
O=[N+]([O-])c1cc(CN2CCN(c3ccccc3)CC2)c(O)c2ncccc12	inactive
O=[N+]([O-])c1ccccc1OCCCOc1cccc2cccnc12	inactive
CC(=O)Nc1ccc2c(c1)ncn2-c1ccccc1	inactive
CSCCNC(=O)c1ccc2nc(Cc3ccccc3F)oc2c1	inactive
N#C/C(=C\c1ccc(OCc2ccc(C(=O)O)cc2)cc1)C(=O)N1CCOCC1	inactive
Cc1ccc(-c2cc3onc(-c4ccccc4)c3c(=O)n2C)cc1	inactive
CN(Cc1ccccc1)C1=CC(=[N+]2CCCC2)CC(C)(C)C1	inactive
N/C(=N\OC(=O)c1cccc(F)c1)c1cccc([N+](=O)[O-])c1	inactive
COc1ccc(C(=O)NCC(=O)c2ccccc2)cc1	inactive
O=C(N/N=C/C=C/c1ccccc1)c1ccccn1	inactive
COc1cc2c(cc1OC)C(SC)=NC1(CCCC1)C2	inactive
O=C(c1ccccc1)c1cc(Cl)ccc1N1C(=O)C=CC1=O	inactive
COc1ccc(/C=N/Nc2cc(C)nc(-n3nc(C)cc3C)n2)c(OC)c1	inactive

Structure (SMILES)	outcome
CC(=O)Oc1c(C(=O)c2nnc(C)o2)c(=O)n(Cc2ccccc2)c2ccccc12	inactive
Cc1ccc2nc(NC(=O)CCCC(=O)O)sc2c1	inactive
CN(C)CCCN(C(=O)c1ccc(Cl)s1)c1nc2cc3c(cc2s1)OCO3	inactive
Cc1c(C#N)c(NC(=O)CCl)n(Cc2ccc(F)cc2)c1C	inactive
CCOc1ccccc1NC(=O)C(=O)N/N=C/c1cc(Br)ccc1O	inactive
COc1ccccc1OCC(=O)N/N=C/C=C/c1ccc([N+](=O)[O-])o1	inactive
CC(C)(C)C(=O)Nc1cc2nn(-c3ccccc3)nc2cc1Cl	inactive
CCOc1ccc2nc(NC3=NC(c4ccc(OC)cc4)CC(=O)N3)nc(C)c2c1 (centres undefined)	inactive
Cc1ccc(C(=O)c2cccc(N)c2)cc1C	inactive
Cc1nc2ccccn2c1C(=O)N/N=C/c1ccc([N+](=O)[O-])o1	inactive
CC1=NC(=O)C(N=Nc2cccc(C(=O)O)c2)N1c1ccccc1 (centres undefined)	inactive
CC(Oc1ccc(F)cc1)C(=O)Nc1nc(-c2ccccn2)cs1 (centres undefined)	inactive
O=C(CCNc1ccccc1)c1ccc2c(c1)OCO2	inactive
C=CCN1C(=O)S/C(=C\c2ccc(N3CCOCC3)cc2C)C1=O	inactive
Cc1ccc(C)c(C(=O)Cn2ncc(Cl)c(Cl)c2=O)c1	inactive
Cc1ccc(SCCC(=O)N2CCC(C)CC2)cc1	inactive
CS(=O)(=O)N1CCN(c2nc3ccc(Cl)cc3s2)CC1	inactive
O=C(Nc1ccc(F)cc1F)c1cc2ccccc2oc1=O	inactive
COc1ccc(CCC(=O)N2CCc3ccccc32)cc1	inactive
CCOc1ccc(N(CC(=O)Nc2ccc(OC)cc2)S(C)(=O)=O)cc1	inactive
COc1ccc(C(=O)Nc2ccc3c(c2)OCCO3)cc1Br	inactive
Cn1c(/C=C/c2ccc(Cl)cc2)nc2ccccc2c1=O	inactive
COc1cccc(-c2csc3ncnc(Sc4nnnn4C)c23)c1	inactive
Cn1c(/C(C#N)=C/c2ccc(-c3ccc(S(N)(=O)=O)cc3)o2)nc2ccccc21	inactive
CC1CCCCC1NC(=O)/C(C#N)=C/c1ccccc1F (centres undefined)	inactive

Structure (SMILES)	outcome
O=C1c2cc([N+](=O)[O-])cc3cc([N+](=O)[O-])cc(c23)C(=O)N1c1ccccn1	inactive
N#C/C(=C\c1cccs1)C(=O)NCC1CCCO1 (centres undefined)	inactive
N/C(=N\OC(=O)c1ccc([N+](=O)[O-])cc1)c1ccc(Br)cc1	inactive
CC(C)N=c1c([N+](=O)[O-])nn(C)n1O	inactive
CCN1CCc2c(sc(NC(=O)c3ccc(S(=O)(=O)N4CCCC4)cc3)c2C(=O)NC)C1	inactive
COc1cccc(NC(=O)c2cc3ccccc3cc2OC)c1	inactive
O=C(N/N=C/C(Cl)=C\c1ccccc1)c1cccs1	inactive
CCOc1ccc(-c2ccc(SC)nn2)cc1	inactive
O=C(Nc1ccc(Cl)cc1)OCc1ccccn1	inactive
CC1CCN(c2nc3ccc(C(=O)O)cc3s2)CC1	inactive
O=C(O)c1ccc(Nc2nc3c(s2)CCCC3)cc1	inactive
Cc1c(C=O)c2cc(OCc3ccccc3)ccc2n1C	inactive
Cn1c(=O)c([N+](=O)[O-])c(-n2ccnc2)c2ccccc21	inactive
NCCCNc1nc(N)c([N+](=O)[O-])c(NC2CCCCC2)n1	inactive
N/C(=N\OC(=O)c1ccccc1Cl)c1cccc([N+](=O)[O-])c1	inactive
O=C(NC(=S)Nc1ccccn1)c1cccc([N+](=O)[O-])c1	inactive
Cc1ccc2c(COC(=O)c3n[nH]c4ccccc34)cc(=O)oc2c1	inactive
CC(C)(C)c1ccc(-c2noc(CCC(=O)NCc3ccco3)n2)cc1	inactive
Cc1cc(-n2c(SCC(=O)NCCC3=CCCCC3)nc3n[nH]c(C)c3c2=N)ccc1Cl	inactive
CC(/C=N/NC(=O)c1cc(-c2ccncc2)nc2ccccc12)=C\c1ccco1	inactive
Cc1cccc2sc(N(CCCN(C)C)C(=O)c3nc4ccccc4s3)nc12	inactive
COc1ccc(C)c2sc(N(CCN(C)C)C(=O)/C=C/c3cccs3)nc12	inactive
Cn1nc([N+](=O)[O-])nc1S(C)(=O)=O	inactive
COc1cccc(-c2nnc3n2N=C(C(C)(C)C)CS3)c1	inactive
